GDH-TPI counter-1: inhibits GDH-TPI coupling enzymes, artifact for Mtb FBA screen; GDH-TPI coupled enzyme counterscreen, NADH absorbance; inhibition, % at 4.8 µM; actives 1.2% (n = 360,000);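 also: 0% = DMSO wells and 100% = wells lacking the enzyme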
Mtb betalactam: beta-lactam sensitization of Mtb H37Rv; M. tuberculosis H37Rv growth with meropenem, percent inhibition; inhibition, % at 25 µM; actives 0.27% (n = 330,000); call rule not given here;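 also: growth measured after seven days incubation then overnight dye step; 0% = bacteria only wells and 100% = bacteria with antibiotic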
FBA Mtb inh: inhibits M. tuberculosis FBA enzyme. P9WQA3. purified M. tuberculosis FBA, fluorescence read-out. inhibition, % at 1 µM. actives 2.3% (n = 360,000). AID 588726; in the data active = inhibition above about 27%;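 also: 0% = vehicle and 100% = reference inhibitor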
Target sequence (P9WQA3 whole entry, looked up): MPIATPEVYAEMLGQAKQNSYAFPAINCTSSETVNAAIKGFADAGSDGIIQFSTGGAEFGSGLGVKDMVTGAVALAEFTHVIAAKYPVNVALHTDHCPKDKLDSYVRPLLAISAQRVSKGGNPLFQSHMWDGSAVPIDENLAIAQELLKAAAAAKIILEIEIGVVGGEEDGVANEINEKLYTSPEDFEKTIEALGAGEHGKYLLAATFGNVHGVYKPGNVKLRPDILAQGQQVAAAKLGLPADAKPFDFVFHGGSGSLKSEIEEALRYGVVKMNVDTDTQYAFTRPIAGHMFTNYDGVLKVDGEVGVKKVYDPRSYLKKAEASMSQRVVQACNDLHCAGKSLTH
CCHFV vOTU inh: blocks the CCHF virus ovarian tumor domain protease. inhibition, % at 11.5 µM. actives 0.55% (n = 370,000). AID 651958. CCHFV vOTU protease, Pep-AMC fluorescence; also: 0% = vehicle wells with enzyme and 100% = no enzyme wells
MazF activator: MazEF (E. coli) toxin RNase activation | activation, % at 20 µM | P0AE70 | AID 504720 | actives 0.32% (n = 350,000) | FAM/BHQ RNA-DNA oligo cleavage fluorescence, 5 h; in the data active = activation above about 50%
Target sequence (P0AE70 whole entry, looked up): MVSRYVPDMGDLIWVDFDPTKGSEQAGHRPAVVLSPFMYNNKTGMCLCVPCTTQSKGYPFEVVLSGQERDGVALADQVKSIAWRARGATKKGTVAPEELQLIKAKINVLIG
Mtb FBA inh conf: Mtb FBA inhibition, confirmed; purified M. tuberculosis FBA, fluorescence read-out; inhibition, % at 1 µM; actives 78% (n = 5,600); shares compounds with FBA Mtb inh; AID 651616; in the data active = inhibition above about 27%;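 also: 0% = vehicle wells and 100% = reference inhibitor wells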
GDH-TPI counter-2: counter-screen for M. tuberculosis FBA inhibitors: GDH-TPI coupled enzyme inhibition. GDH-TPI coupled enzyme counterscreen, fluorescence. AID 652141. actives 81% (n = 5,600). shares compounds with FBA Mtb inh. inhibition, % at 1 µM; in the data active = inhibition above about 10%
The depositor's hits bear a star; . = not tested or not shown; + = active, no number. Sampled rows, rich in hits. Any-hit rate of the full collection: about 4%. Rule as the data show it, unless noted: active = inhibition above about 30%; inactive = the rest.

SMILES	GDH-TPI counter-1	Mtb betalactam	FBA Mtb inh	CCHFV vOTU inh	MazF activator	Mtb FBA inh conf	GDH-TPI counter-2
C[C@H](O)[C@@H]1CN2CCc3c([nH]c4c(-c5ccccc5)cccc34)[C@@H]2C[C@@H]1N(C)C(=S)Nc1ccc(C#N)cc1	.	.	.	5.9	.	.	.
CCc1cc2ccc(C)cc2nc1SCC(=O)Nc1cc(OC)c(OC)cc1C(=O)O	12.2	0.5	47.1*	-15.4	9.7	-10.7	-8.9
Nc1c(Cl)cc(Cl)cc1C(=O)OCC(=O)NC1CC1	9.7	0.0	84.2*	-105.6	7.9	8.3	0.5
CCS(=O)(=O)c1ccc2c(c1)NC(=O)C(CCCl)O2 (stereo not given)	-3.1	1.2	77.6*	-12.7	-0.4	140.1*	112.0*
CCC(=O)Nc1nnc(Cc2ccccc2)s1	-9.2	-11.0	-0.2	0.1	2.2	.	.
O=C(NC1CCCCN(Cc2cccc(Cl)c2)C1=O)c1ccc(F)c(F)c1 (stereo not given)	.	.	.	2.6	.	.	.
C/C=C/c1ccc([C@H]2[C@@H](CN(CC(C)C)S(=O)(=O)c3ccccc3[N+](=O)[O-])N(C(=O)Nc3cccc(OC)c3)[C@H]2CO)cc1	.	.	.	10.5	.	.	.
CCOCCCNC(=O)c1cc2c(=O)n3cccc(C)c3nc2s1	15.2	-5.9	23.8	-43.6	-14.8	.	.
Cc1cccc(-c2cccc3c4c([nH]c23)[C@@H]2C[C@H](N(C)C(=O)c3ccco3)[C@H]([C@H](C)O)CN2CC4)c1	.	.	.	-0.5	.	.	.
Cc1ccc(CNC(=O)CN(C(=O)C2(C)CC(=O)N=C3C=CC=CN32)c2ccccc2)cc1 (stereo not given)	2.3	-6.5	73.7*	-67.1	2.1	-1.2	-2.1
COc1cccc2cc(C(=O)NCC3CCCO3)c(=O)oc12 (stereo not given)	10.7	38.0	2.5	15.2	0.4	.	.
O=C(Nc1cccc2ccccc12)N1CC=C(c2ccccc2)CC1	-0.9	1.9	32.9*	0.5	78.2*	54.8*	67.5*
Cc1ccc(NC(=S)NC(NC(=O)c2ccco2)C(Cl)(Cl)Cl)cc1 (stereo not given)	7.6	-5.5	0.5	1.4	3.7	.	.
CCn1c2ccccc2c2cc(/C=N/n3c(C)nnc3C)ccc21	25.7	-5.6	39.9*	-50.0	6.2	61.9*	48.0*
COc1cc(-c2cc(C(=O)Nc3c(Cl)cc(Cl)cc3Cl)c3ccccc3n2)cc(OC)c1OC	17.0	4.7	-2.1	-8.4	-6.6	.	.
CCn1c(SCC(=O)N2CCOCC2)nnc1-c1cccs1	5.8	15.3	70.2*	0.9	2.1	141.5*	116.8*
Cc1ccc(S(=O)(=O)N2CN(CC3CCCO3)c3nc4ccccc4nc32)c(C)c1 (stereo not given)	6.3	0.4	8.4	-25.0	0.7	.	.
CCOC(=O)c1cc2c(=O)n3ccccc3nc2n(CCOC)c1=NC(=O)c1c(-c2c(F)cccc2Cl)noc1C	36.6*	10.6	49.1*	-6.9	-3.8	177.8*	165.7*
CC(=O)Nc1ccc(S(=O)(=O)Nc2nc3cc4c(cc3nc2Cl)OCCO4)cc1	23.7	10.6	62.3*	-44.5	2.2	76.3*	70.7*
CCCCn1c(CCc2ccccc2)nc2cc3[nH]c(=O)c(C(C)C)nc3cc21	7.6	98.6	32.7*	6.7	-9.0	61.3*	50.1*
Cc1cc(=O)oc2cc(OCC(=O)NC3(C#N)CCCCC3)ccc12	11.5	.	77.1*	-68.5	3.3	58.4*	57.6*
COC(=O)[C@]12C[C@H](CC(=O)NCc3cccs3)C(=O)N(Cc3ccc(Cl)cc3Cl)C1=C[C@H](C(C)C)O[C@@H]2C1CC1	.	.	.	19.5	.	.	.
Cc1cccc(C=Nc2ccc3c(c2)oc2ccccc23)c1O	9.0	96.9	35.6*	5.9	-4.9	151.3*	117.3*
COc1ccc(/C=N/NC(=O)c2cc[n+]([O-])cc2)cc1OC	20.7	-5.9	-1.0	.	0.2	.	.
O=C(NCCN1CCC(n2c(=O)[nH]c3cc(Cl)ccc32)CC1)c1ccc(F)cc1	.	.	.	-1.5	.	.	.
CCCCCCCCN1C(=O)[C@H](CC(=O)NCC2CCCCC2)C[C@@]2(C(=O)OC)CC(C)(C)CC=C12	.	.	.	25.9	.	.	.
Cc1ccc(F)cc1C(=O)N1CCCC(c2nc(-c3cccs3)no2)C1 (stereo not given)	.	.	.	-0.1	.	.	.

Screening results (PubChem BioAssay)
